Assay results from PubChem BioAssay.
Activity calls are given as the source filed them. Unless noted, how the calls were made is not given here.

Key:
[1] = A549 cell viability effects, profiling panel, calcein-AM fluorescence, 48 h, basal (AID 1162); conditions: higher = more signal; further: test concentration not given here
[2] = adipocyte viability effects, profiling panel, cell-based, 3T3-L1 adipocytes, calcein-AM fluorescence, 48 h, basal (AID 1163); conditions: 3T3-L1 adipocytes viability, higher = more signal; further: test concentration not given here
[3] = HepG2 cell viability effects, profiling panel, calcein-AM fluorescence, 48 h, basal (AID 1164); conditions: higher = more signal; further: test concentration not given here
[4] = MM1S cell viability effects, profiling panel, calcein-AM fluorescence, 48 h, basal (AID 1165); conditions: higher = more signal;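 further: viability of MM1S multiple myeloma cells under basal unstimulated conditions; test concentration not given here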
[5] = basal RPMI8226 viability, no added stimulus, profiling panel, cell-based, calcein-AM fluorescence, 48 h, PK04 Diversity Set (AID 1166); conditions: RPMI8226 myeloma viability, higher = more signal;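 further: cells grown under basal conditions without added stimulus; test concentration not given here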
[6] = basal HepG2 mitochondrial membrane potential changes, profiling panel, cell-based, JC-1 fluorescence, 24 h, 100 nL compound (AID 1167); conditions: higher = more signal; further: test concentration not given here
[7] = basal 3T3-L1 adipocyte mitochondrial potential changes, profiling panel, cell-based, JC-1 fluorescence, 3T3-L1 adipocytes, 24 h, 100 nL compound (AID 1168); conditions: JC-1 mitochondrial fluorescence, higher = more signal, called active from +8 up or from −8 down; further: test concentration not given here
[8] = basal RPMI8226 mitochondrial membrane potential changes, profiling panel, cell-based, JC-1 fluorescence, 24 h, 100 nL compound (AID 1169); conditions: RPMI8226 myeloma, JC-1 mitochondrial potential fluorescence, higher = more signal; further: test concentration not given here
[9] = basal MM1S mitochondrial membrane potential changes, profiling panel, cell-based, JC-1 fluorescence, 24 h, 100 nL compound (AID 1170); conditions: higher = more signal; further: test concentration not given here
[10] = A549 lung cancer cell viability effects, profiling panel, resazurin fluorescence, 24 h, PK04 Diversity Set (AID 1171); conditions: higher = more signal, called active from +8 up or from −8 down; further: test concentration not given here
[11] = HepG2 liver cancer cell viability effects, profiling panel, resazurin fluorescence, 24 h, PK04 Diversity Set (AID 1172); conditions: higher = more signal; further: test concentration not given here
[12] = basal S. cerevisiae growth modulation, no modifier, primary screen, OD600, strain BY4716, 24 h, basal condition (AID 1173); conditions: OD600, 24 h, higher = more signal, called active from +8 up or from −8 down
[13] = MM1S myeloma cell viability, profiling panel, resazurin fluorescence, basal, 24 h, PK04 Diversity Set (AID 1174); conditions: higher = more signal, called active from +8 up or from −8 down;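 further: MM1S multiple myeloma cell line; test concentration not given here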
[14] = molecular target: Dihydroorotate dehydrogenase (quinone), mitochondrial (Plasmodium falciparum (isolate 3D7)) (UniProt Q08210); assay: PfDHODH enzyme inhibitors, primary screen, biochemical, C-terminal His tag, absorbance 600 nm (AID 1175); conditions: DCIP absorbance 600 nm, higher = more signal, called active from +8 up or from −8 down;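 further: recombinant parasite enzyme with a five histidine tag at its C terminus; test concentration not given here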
[15] = P. aeruginosa biofilm formation inhibitors, primary screen, strain PAO1, LB-PBS medium, absorbance 600 nm (AID 1176); further: test concentration not given here; conditions: P. aeruginosa PAO1 growth/biofilm, A600, 12 h; higher = more signal
[16] = S. cerevisiae RM11-1a growth modifiers, primary screen, strain RM11-1a, OD600, basal, 24 h (AID 1177); conditions: OD600, 24 h, higher = more signal, called active from +8 up or from −8 down;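 further: cultures grown under basal conditions with no added stressor; test concentration not given here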
[17] = E. coli acrAB mutant growth effects, primary screen, E. coli filamentation inducers, strain DRC39, OD650, 24 h (AID 1178); conditions: higher = more signal, called active from +8 up or from −8 down;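 further: growth measured as culture turbidity by optical density at 650 nm; test concentration not given here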
[18] = E. coli acrAB mutant growth effects, primary screen, E. coli filamentation inducers, strain DRC39, OD650, 48 h (AID 1179);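 further: screen aims at cell division blockers that make cells filament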; conditions: E. coli DRC39 delta-acrAB growth, higher = more signal, called active from +8 up or from −8 down
[19] = RPMI8226 myeloma cell viability, profiling panel, resazurin fluorescence, basal, 24 h, PK04 Diversity Set (AID 1180); conditions: higher = more signal;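 further: RPMI8826 multiple myeloma cell line at 5000 cells per well; test concentration not given here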
[20] = molecular target: E3 ubiquitin-protein ligase XIAP (Homo sapiens) (UniProt P98170); assay: XIAP binders, primary screen, biophysical, small-molecule microarray, fluorescence 635 nm (AID 1181); conditions: small-molecule microarray binding, higher = more signal;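 further: score merges 667 nm emission and signal to noise over triplicate slides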
Sequence of E3 ubiquitin-protein ligase XIAP (Homo sapiens) (P98170 whole entry, looked up): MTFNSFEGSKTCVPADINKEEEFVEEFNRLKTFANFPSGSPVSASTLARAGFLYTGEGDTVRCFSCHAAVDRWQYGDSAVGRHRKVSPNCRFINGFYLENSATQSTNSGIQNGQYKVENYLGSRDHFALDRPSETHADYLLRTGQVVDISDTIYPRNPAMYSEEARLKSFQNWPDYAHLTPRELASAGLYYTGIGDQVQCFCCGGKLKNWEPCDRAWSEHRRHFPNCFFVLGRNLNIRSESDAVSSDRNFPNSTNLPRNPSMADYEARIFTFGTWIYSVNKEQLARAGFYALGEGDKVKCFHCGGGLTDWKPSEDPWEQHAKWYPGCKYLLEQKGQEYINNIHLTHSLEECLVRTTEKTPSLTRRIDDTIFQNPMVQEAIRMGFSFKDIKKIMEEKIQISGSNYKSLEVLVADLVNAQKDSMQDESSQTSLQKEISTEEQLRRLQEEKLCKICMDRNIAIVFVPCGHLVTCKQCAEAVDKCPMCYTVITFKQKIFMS

Sequence of Dihydroorotate dehydrogenase (quinone), mitochondrial (Plasmodium falciparum (isolate 3D7)) (Q08210 whole entry, looked up): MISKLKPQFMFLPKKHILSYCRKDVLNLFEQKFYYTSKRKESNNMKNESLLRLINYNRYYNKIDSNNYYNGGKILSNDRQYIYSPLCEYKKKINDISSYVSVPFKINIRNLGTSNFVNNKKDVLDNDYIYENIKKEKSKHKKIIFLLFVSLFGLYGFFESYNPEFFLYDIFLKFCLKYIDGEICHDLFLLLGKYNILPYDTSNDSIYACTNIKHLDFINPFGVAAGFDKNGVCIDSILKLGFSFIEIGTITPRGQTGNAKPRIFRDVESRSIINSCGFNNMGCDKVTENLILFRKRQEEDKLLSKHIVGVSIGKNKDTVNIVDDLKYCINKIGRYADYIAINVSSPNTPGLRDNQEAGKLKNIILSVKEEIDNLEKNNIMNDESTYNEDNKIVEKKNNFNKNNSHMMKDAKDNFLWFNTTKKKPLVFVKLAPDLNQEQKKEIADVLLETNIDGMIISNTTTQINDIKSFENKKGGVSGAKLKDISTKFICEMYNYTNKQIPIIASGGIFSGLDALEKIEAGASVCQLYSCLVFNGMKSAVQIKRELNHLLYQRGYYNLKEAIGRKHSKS

Structure (SMILES) | z-score [1] | z-score [2] | z-score [3] | z-score [4] | z-score [5] | z-score [6] | z-score [7] | z-score [8] | z-score [9] | z-score [10] | z-score [11] | z-score [12] | z-score [13] | composite z-score [14] | z-score [15] | z-score [16] | z-score [17] | z-score [18] | z-score [19] | composite z-score [20]
CCCCC#C[C@@H]1C=C[C@H](Oc2cc(OC)c(OC)c(OC)c2)[C@@H](COC(=O)OCC)O1 | 1.75 | -0.931 | 0.928 | -2.65 | -1.86 | -0.163 | 0.841 (inactive) | 0.23 | -0.254 | -0.108 (inactive) | -0.826 | -0.535 (inactive) | -1.03 (inactive) | -1.48 (inactive) | 0.806 (inactive) | 0.628 (inactive) | 1.02 (inactive) | 0.751 (inactive) | -0.65 | -0.113
CCOC(=O)[C@H](Cc1ccccc1)NC(=O)CCC1CC(OC(=O)NCCc2ccc(F)cc2)CC2(CCCC(COC(=O)NCC3CCCCC3)O2)O1 (stereo not given in full) | 1.35 | -0.78 | 0.901 | -3.14 | 0.219 | 0.809 | 0.367 (inactive) | -0.0221 | -1.29 | 0.384 (inactive) | 0.211 | -0.362 (inactive) | 0.368 (inactive) | -0.189 (inactive) | 0.781 (inactive) | 0.869 (inactive) | 0.828 (inactive) | 1.21 (inactive) | 0.772 | -0.0009
O=C1[C@H]2[C@H]3[C@H](O)[C@H](O)CC(=NOCc4ccccc4)[C@@H]3CC[C@H]2C(=O)N1Cc1ccc2c(c1)OCO2 | -0.152 | -0.121 | -0.937 | 0.266 | -2.81 | -0.335 | 0.17 (inactive) | -0.234 | -0.0728 | 0.688 (inactive) | 1.03 | -0.419 (inactive) | 0.0481 (inactive) | -0.0799 (inactive) | 0.07 (inactive) | -0.0921 (inactive) | 0.419 (inactive) | 0.128 (inactive) | 1.01 | -0.0377
CC(CCN1CCc2nc(-c3ccccc3)c(-c3ccccc3)cc2C1)=NOC[C@@H](O)[C@H]1O[C@@H]2OC(C)(C)O[C@@H]2[C@H]1O | 1.89 | -0.144 | 1.62 | -2.72 | -0.676 | 2.55 | -1.54 (inactive) | -0.109 | 0.0398 | -0.555 (inactive) | -0.31 | -3.84 (inactive) | -1.06 (inactive) | -0.897 (inactive) | 0.359 (inactive) | -0.187 (inactive) | 1.39 (inactive) | 0.431 (inactive) | -0.776 | 0.145
COc1cccc([C@H]2Oc3ccc(OC)cc3C(=NOC(C)CN3CCCCc4nc(C)c(C)cc43)[C@@H]2O)c1 (stereo not given in full) | 0.217 | -0.527 | 0.0117 | -1.02 | -0.836 | -0.108 | -0.832 (inactive) | -0.00251 | -0.144 | -0.565 (inactive) | -0.621 | -0.951 (inactive) | -1.16 (inactive) | -0.695 (inactive) | 0.253 (inactive) | -0.0905 (inactive) | 0.597 (inactive) | 0.748 (inactive) | -1.16 | -0.0525
